The source of these data is PubChem BioAssay (Tox21).

Results filed as inconclusive are left out. Active and inactive are the calls of the source. The call rests on the fitted dose curve; in most records, active means well fitted activation curve with a large enough effect in the repeat runs; inconclusive means weak or mixed curves; inactive means no such curve, though single readings can be large or run the other way.
On the % scale 0 is the no-effect control and ±100 the full control effect; potency means the concentration at half of the fitted maximal effect.

The target of this test is Aryl hydrocarbon receptor (Homo sapiens) (UniProt P35869). As to the kind of experiment: qHTS assay to identify small molecule that activate the aryl hydrocarbon receptor (AhR) signaling pathway (AID 743085). Further: nearly all actives have a fitted effect of over 15% in size.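 On activation: HG2L7.5c1 human HepG2 liver cells with stably integrated DRE-driven firefly reporter.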 The note with it: HepG2 AhR-luc (HG2L7.5c1), luciferase, 24 h; series mostly up to 70.3 µM; activation: at the top concentration. The text has this: U.S. Tox21 Program National Center for Advancing Translational Sciences [NCATS] NIH Chemical Genomics Center [NCGC] U.S. Environmental Protection Agency [EPA] National Institutes of Environmental Health Sciences [NIEHS] National Toxicology Program [NTP] U.S. Food and Drug Administration [FDA] Tox21 Assay overview: The Aryl hydrocarbon Receptor (AhR), a member of the family of basic helix-loop-helix transcription factors, is crucial to adaptive responses to environmental changes. AhR mediates cellular responses to environmental pollutants such as aromatic hydrocarbons through induction of phase I and II enzymes but also interacts with other nuclear receptor signaling pathways. A cell based HepG2-AhR-luc assay (HG2L7.5c1 cell line, developed by Dr. Michael S. Denison, University of California at Davis, was used to assess the activation of AhR. HepG2 (human hepatocellular carcinoma) cells were stably transfected with an Ah receptor-responsive firefly luciferase reporter gene plasmid containing 20 dioxin responsive elements and luciferase reporter gene. Increased luciferase activity can be used to identify the compounds that induce AhR activation.
Sequence of Aryl hydrocarbon receptor (Homo sapiens) (P35869 whole entry, looked up): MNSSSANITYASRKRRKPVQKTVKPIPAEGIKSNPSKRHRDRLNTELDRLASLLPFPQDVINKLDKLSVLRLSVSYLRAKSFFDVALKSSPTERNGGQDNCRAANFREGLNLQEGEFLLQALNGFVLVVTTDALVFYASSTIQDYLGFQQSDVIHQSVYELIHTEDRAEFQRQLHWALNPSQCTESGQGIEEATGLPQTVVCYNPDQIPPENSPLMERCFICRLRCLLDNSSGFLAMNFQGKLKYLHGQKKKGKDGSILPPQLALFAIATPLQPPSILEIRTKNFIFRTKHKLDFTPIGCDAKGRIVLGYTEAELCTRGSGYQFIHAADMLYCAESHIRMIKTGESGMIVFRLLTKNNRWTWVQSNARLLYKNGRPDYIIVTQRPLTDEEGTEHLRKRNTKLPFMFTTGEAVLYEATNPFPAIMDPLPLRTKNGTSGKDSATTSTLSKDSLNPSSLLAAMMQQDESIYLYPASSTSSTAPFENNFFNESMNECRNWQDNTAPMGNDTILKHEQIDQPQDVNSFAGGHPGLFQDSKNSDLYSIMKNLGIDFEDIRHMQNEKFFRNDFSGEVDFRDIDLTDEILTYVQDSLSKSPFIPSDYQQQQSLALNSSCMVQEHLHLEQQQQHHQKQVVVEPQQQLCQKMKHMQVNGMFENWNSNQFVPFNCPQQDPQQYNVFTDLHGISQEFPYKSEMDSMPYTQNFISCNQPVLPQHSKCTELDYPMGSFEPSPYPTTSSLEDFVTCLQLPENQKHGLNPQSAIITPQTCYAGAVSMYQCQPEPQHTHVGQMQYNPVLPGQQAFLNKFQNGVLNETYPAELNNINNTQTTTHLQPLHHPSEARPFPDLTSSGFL
Tox21 Assay Protocol Summary: 4000 cells in 5 uL/well were dispensed into white wall/solid bottom 1536-well plates using a Multidrop Combi (Thermo Fisher Scientific Inc., Waltham, MA) dispenser. After the assay plates were incubated at 37C for 5 h, 23 nL of compound or DMSO vehicle was transferred to the assay plates by a pintool station (Kalypsys, San Diego, CA). The plates were incubated at 37C for 24 hr. After 1 ul/well of CellTiter-Fluor reagent (Promega, Madison, WI) was added into the assay plates using a Flying Reagent Dispenser (FRD) (Aurora Discovery, CA), the assay plates were incubated at 37C for 30 min. The fluorescence intensity in the plates was measured using a ViewLux plate reader (PerkinElmer, Shelton, CT), followed by the addition of 4 uL of ONE-Glo Luciferase Assay reagent (Promega) using an FRD (Aurora Discovery). After the assay plates were incubated at room temperature for 30 min, luminescence intensity was measured using a ViewLux plate reader (Perkin Elmer).
(Quantitative high-throughput screening tests each substance at several concentrations.)
For the compound `COc1cc(CC(C)N)c(OC)cc1Br` (stereo not given), the “activation” value is 5.13% (inactive).

For the compound `CCC1(CC)C(=O)NC(=O)NC1=O`, the “activation” value was -0.376% (inactive).

With `CCC[N+](CCC)(CCC)CCC`, the “activation” value is -1.32% (inactive).

For the compound `O=C(O)c1cc(I)cc(I)c1I`, the “activation” value was -0.45% [at 95 µM] (inactive).

Turning to `O=[N+]([O-])c1cc(Cl)c(Cl)cc1Cl`, the “activation” value was 5.46% (inactive).

Consider `CCC(C)(C)c1ccc(O)c(C(C)(C)CC)c1`, for which the Potency entry is “inactive”.

`C=C(C)C(=O)OCCCCOC(=O)C(=C)C`: the “activation” value was 2.79% (inactive).

In the case of `C[N+](C)(C)CC1CO1` (stereo not given), the “activation” value is -0.159% (inactive).

With `CC(C)CCCCCCCOC(=O)c1ccccc1C(=O)OCCCCCCCC(C)C`, the “activation” value is -0.757% (inactive).

As for `Nc1ccccc1C(=O)OCCc1ccccc1`, the Potency is 30.6 µM (active).

`CCC1(C2=NCCN2)Cc2ccccc2O1` (stereo not given): the “activation” value is -4.36% (inactive).

`O=S(=O)(c1ccccc1)c1ccccc1`: the “activation” value is -0.885% (inactive).

Consider `FC(F)OC(F)(F)C(F)Cl` (stereo not given), for which the Potency result is “inactive”.

As for `Cc1nc2ccccc2c(=O)n1-c1ccccc1Cl`, the “activation” value was -0.723% (inactive).

On to `O=C(O)C(F)(F)C(F)(F)C(F)(F)C(F)(F)C(F)(F)C(F)(F)C(F)(F)C(F)(F)F`, for which the “activation” value was 2.92% (inactive).

`C=CC(=O)OCC`: the “activation” value was -1.46% [at 95 µM] (inactive).

For `CCCCC(CC)CO[N+](=O)[O-]` (stereo not given), the “activation” value was -1.53% (inactive).

In the case of `CN1CC[C@]23c4c5ccc(O)c4O[C@H]2[C@@H](O)CC[C@H]3[C@H]1C5`, the “activation” value is -3.42% (inactive).

Consider `C#C[C@]1(O)CC[C@H]2[C@@H]3CCC4=CC(=O)CCC4=C3C=C[C@@]21CC`, for which the “activation” value was 2.42% (inactive).

Consider `CON(C)C(=O)Nc1ccc(Cl)cc1`, for which the Potency was 27.3 µM (active).

On to `C[C@H]1O[C@H](OC2[C@@H](O)[C@@H](O)C(O)[C@H](O)[C@H]2O)[C@@H](N)C[C@@H]1N=C(N)C(=O)O` (stereo not given in full), for which the “activation” value is -0.752% (inactive).

Take `O=[N+]([O-])O[C@H]1CO[C@H]2[C@@H]1OC[C@H]2O[N+](=O)[O-]`: the “activation” value was -0.303% (inactive).

With `CC1(C)CC(=O)CC(C)(C)N1[O]`, the “activation” value was -0.51% (inactive).

For the compound `CCOP(=S)(S)OCC`, the “activation” value is -0.668% [at 95 µM] (inactive).

For `CN1C(=O)CN=C(c2ccccc2)c2cc([N+](=O)[O-])ccc21`, the “activation” value was 1.76% (inactive).

In the case of `COCc1cnc(C2=NC(C)(C(C)C)C(=O)N2)c(C(=O)O)c1` (stereo not given), the “activation” value is -0.0708% (inactive).

As for `Nc1c(Br)cc(Br)c2c1C(=O)c1ccccc1C2=O`, the Potency was 7.25 µM (active).

In the case of `CC(=O)NNc1ccccc1`, the “activation” value was 2.32% (inactive).

In the case of `CCc1cnc(C2=NC(C)(C(C)C)C(=O)N2)c(C(=O)O)c1` (stereo not given), the Potency result was “inactive”.

As for `Oc1cccc(Cl)c1`, the “activation” value is -0.139% (inactive).

Turning to `O=CC=O`, the Potency result was “inactive”.

For the compound `C=CCN1C[C@H](C)N([C@H](c2ccc(C(=O)N(CC)CC)cc2)c2cccc(OC)c2)C[C@H]1C`, the “activation” value is -2.18% (inactive).

Consider `N#CC(C#N)=C(C#N)C#N`, for which the “activation” value is -0.405% [at 95 µM] (inactive).

For the compound `Cc1ccccc1`, the Potency entry is “inactive”.

`CC(Cl)C(=O)O` (stereo not given): the “activation” value is 0.849% [at 95 µM] (inactive).

With `O=P(OCC(Br)CBr)(OCC(Br)CBr)OCC(Br)CBr` (stereo not given), the “activation” value was -0.604% [at 95 µM] (inactive).

As to `COc1cc(C[C@@H](C)N)c(OC)cc1Br`, the “activation” value is 1.01% [at 95 µM] (inactive).

With `CC(Oc1cc(Cl)c(Cl)cc1Cl)C(=O)O` (stereo not given), the “activation” value was -0.697% (inactive).

As for `CN(C)C(=O)Nc1cccc(OC(=O)NC(C)(C)C)c1`, the “activation” value is 6.52% (inactive).

With `CCCCCBr`, the “activation” value was -0.0945% [at 95 µM] (inactive).
